Compound activity as filed in PubChem.
Peg3 promoter: Peg3 promoter-driven luciferase inhibitors, primary screen, cell-based, HeLa, luciferase luminescence; AID 588405, 2011; actives 1.7% (n = 360,000); HeLa PEG-Prom luciferase reporter, overnight; inhibition, % at 20 µM;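 active = inhibition of at least 50% at 20 µM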
HIF-2a inh: HIF-2a reporter inhibitors, primary screen, luminescence, 786-0 RCC cells | inhibition, % at 18.8 µM | 786-0 RCC cells HIF-2a reporter, luciferase luminescence, overnight | actives 0.72% (n = 360,000);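 active = inhibition of the luminescence signal of 40% or more relative to plate controls, in a single-dose primary screen at 18.75 µM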
TRPM1 prom inh: inhibitors of MITF-dependent TRPM1 promoter reporter, primary screen, cell-based, SK-MEL-5, single point, luciferase. AID 488899, 2010. actives 0.83% (n = 330,000). inhibition, % at 12.5 µM. SK-MEL-5 TRPM1 promoter luciferase, 24 h;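 active = mean inhibition across replicates of 60% or more, whatever share of single replicates reaches that level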
CF NFkB block: inhibitors of PAF-induced NF-kB signaling, primary screen, cell-based, GFP fluorescence, uHTS. KKLEB NF-kB-GFP reporter, GFP fluorescence overnight. inhibition, % at 5 µM. actives 0.86% (n = 360,000). AID 588850, 2011;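 active = at least 50% inhibition at 5 µM, scaled per plate between neutral and stimulator controls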;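 also: PAF is a Pseudomonas aeruginosa culture filtrate used as stimulus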
ABHD5-PLIN5 inh: ABHD5-PLIN5 interaction inhibitors, primary screen, cell lysate, split luciferase complementation, luminescence. inhibition, % at 4 µM. Perilipin-5 (Homo sapiens) + 1-acylglycerol-3-phosphate O-acyltransferase ABHD5 (Homo …. AID 602281, 2012. Split G. princeps luciferase complementation, 4 h. actives 0.78% (n = 360,000);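 active = inhibition above the mean inhibition across every tested compound plus 3 SD, cut at about 22% in these data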
Target sequence (Q00G26 whole entry, looked up): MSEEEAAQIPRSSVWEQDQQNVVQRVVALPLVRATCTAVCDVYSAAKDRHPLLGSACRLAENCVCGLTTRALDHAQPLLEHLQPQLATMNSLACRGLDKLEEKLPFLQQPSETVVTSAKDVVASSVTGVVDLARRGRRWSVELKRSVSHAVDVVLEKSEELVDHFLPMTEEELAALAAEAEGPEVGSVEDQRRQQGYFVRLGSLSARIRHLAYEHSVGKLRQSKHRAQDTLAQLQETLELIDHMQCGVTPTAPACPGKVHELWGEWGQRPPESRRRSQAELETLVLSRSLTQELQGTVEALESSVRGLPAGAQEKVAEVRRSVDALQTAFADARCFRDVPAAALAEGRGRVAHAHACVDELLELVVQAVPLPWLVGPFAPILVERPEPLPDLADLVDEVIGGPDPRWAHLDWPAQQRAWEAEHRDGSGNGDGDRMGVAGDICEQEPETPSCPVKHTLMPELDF
Target sequence (Q8WTS1 whole entry, looked up): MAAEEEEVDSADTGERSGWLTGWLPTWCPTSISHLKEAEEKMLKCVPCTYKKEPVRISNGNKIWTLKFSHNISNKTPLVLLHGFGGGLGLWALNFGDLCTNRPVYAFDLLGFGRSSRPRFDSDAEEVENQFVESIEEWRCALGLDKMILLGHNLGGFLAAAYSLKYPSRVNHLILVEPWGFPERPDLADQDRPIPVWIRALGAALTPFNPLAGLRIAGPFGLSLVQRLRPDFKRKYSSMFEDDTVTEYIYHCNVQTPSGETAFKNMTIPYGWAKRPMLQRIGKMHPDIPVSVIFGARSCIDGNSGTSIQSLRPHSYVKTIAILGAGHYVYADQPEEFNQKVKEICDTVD
KKLEB cytotox: cytotoxicity in KKLEB CF airway cells, primary screen, cytotoxicity control for CF NF-kB inhibitor project, cell-based, uHTS, fluorescence assay plates; AID 602141, 2011; KKLEB CF airway cells viability, ATPlite luminescence, overnight; hits give low values; cells stimulated with P. aeruginosa culture filtrate; actives 0.36% (n = 360,000); activity change (cytotoxicity), % at 5 µM;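 active = corrected activity change at or below -50% at 5 µM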
Numbers stand for hits; 0 = inactive; - = not tested or not shown; ! = repeats disagree. This is a sample that favours compounds with a hit; in the whole collection about 3% have one here.

SMILES	Peg3 promoter	HIF-2a inh	TRPM1 prom inh	CF NFkB block	ABHD5-PLIN5 inh	KKLEB cytotox
O=C1C(Nc2ccc(O)cc2)=C/C(=N/S(=O)(=O)c2cccs2)c2ccccc21	106	40	108	93	0	-65
COc1ccc(-n2c(C)cc(C3=NNC(=NC4CC4)SC3)c2C)cc1	0	0	0	0	0	0
O=C(Oc1ccc(NC2=NS(=O)(=O)c3ccccc32)cc1)c1cccnc1	0	0	0	0	0	0
Cc1ccc2c(c1)c1c3n2CCN(CC(O)CNC(C)C)C3CCC1 (stereo unspecified)	71.7	0	0	0	0	0
CCCOc1ccc(NC(=O)CC2C(=O)N(c3ccc(OCC)cc3)C(=S)N2C2CC2)cc1 (stereo unspecified)	0	0	75	0	0	0
CCN1CCN(c2ccc(S(=O)(=O)N3CCCCC3)cc2NC(=O)/C=C/c2cc(OC)ccc2OC)CC1	101.2	0	0	0	0	0
COc1cc2sc(-c3ccc(S(C)(=O)=O)cc3)c(C(=O)NCCCCO)c2cc1OC	0	0	0	0	0	0
CC(C)NC(=O)NC(=O)COC(=O)CCCSc1nc2ccccc2s1	0	0	0	0	0	0
Cc1cccc(CN(C(=S)Nc2c(C)cccc2C)c2cccnc2)c1	0	0	0	0	0	0
CN(C)CCNC(=O)c1cccc2nc3c(ccc4ccccc43)nc12	98	0	86	0	0	0
COc1cc(OC)c(OC)cc1/C=C1\CC(C)C/C(=C\c2cc(OC)c(OC)cc2OC)C1=O (stereo unspecified)	57.9	0	0	0	0	0
COc1ccccc1Cc1c(C2CCCCC2)nc2ccc(C)cn12	74	0	-	0	0	0
N#CC(C#N)=NNc1ccc([N+](=O)[O-])cc1	0	0	0	57	0	0
O=C(NCC1CCCO1)C(c1ccncc1)N(Cc1cccs1)C(=O)CN1C(=O)c2ccccc2S1(=O)=O (stereo unspecified)	0	0	0	0	0	0
O=C(NCC1CCCO1)C(c1cccs1)N(Cc1ccccc1Cl)C(=O)c1ccc(-c2ccccc2)[nH]1 (stereo unspecified)	80	0	0	0	0	0
Cc1ccc(S(=O)(=O)N2CCN(C(=O)c3ccnn3C)CC2)cc1C	0	0	0	0	0	0
O=C(CSC1=NS(=O)(=O)c2ccccc21)Nc1ccccc1	71	0	0	0	0	0
CCCCCCCCn1c2c(c(=N)c3ccccc31)CCC2	86	0	90	0	0	0
Cc1ccc(-n2ncc3c(N4CCN(c5ccccc5)CC4)ncnc32)c(C)c1	97	0	0	0	0	0
COc1ccc(C(=O)C=Cc2ccc(OCc3ccccc3)c(OC)c2)cc1OC	80	0	-	0	0	0
CC(Oc1ccccc1)C(=O)NNC(=O)c1ccccn1 (stereo unspecified)	0	0	0	0	0	0
CCCN(CCC)CCNC(=O)C1(O)c2ccccc2NC(=O)N1c1cccc(OC)c1 (stereo unspecified)	0	0	0	0	0	0
CCC(C)Sc1nc2c(c(=O)[nH]1)C(c1cccs1)C1=C(CCCC1=O)N2 (stereo unspecified)	55	0	-	0	0	0
CC(=O)NCc1ccc(C(=O)CCl)s1	69	0	0	0	0	0
Cc1ccc2[nH]c3c(c2c1)CCCC3NCCO (stereo unspecified)	51.6	0	0	0	0	0
SMILES	Peg3 promoter	HIF-2a inh	TRPM1 prom inh	CF NFkB block	ABHD5-PLIN5 inh	KKLEB cytotox
Cc1nn(-c2ccc([N+](=O)[O-])cc2)c2c1C(c1cccc(Br)c1)N1C(=N2)C(=O)Nc2ccccc21 (stereo unspecified)	0	0	0	0	0	0
COc1ccc(-c2cc(NC=O)c3ncc(-c4ccc(OC)c(OC)c4)n3c2)cc1OC	58	0	-	0	0	0
CCN1CCCC1CNC(=O)Cn1cc(C)c(=O)[nH]c1=O (stereo unspecified)	0	0	0	0	0	0
CCn1c(O)c(/C=N/N=C/c2ccccc2)c2ccc(C3=NNC(=O)CC3)cc21	50	0	0	0	0	0
CCCSc1nc2c(cnn2-c2ccccc2)c(=O)[nH]1	0	0	0	0	0	0
CCN1CCN(c2ccc(S(=O)(=O)N3CCCCC3)cc2NC(=O)/C=C/c2ccc(Cl)cc2)CC1	84.6	0	89.1	0	0	0
COc1cccc(-n2c(SCC(=O)N3CCOCC3)nc3c([nH]c4ccccc43)c2=O)c1	0	0	0	0	0	-55
O=C(NC1CCCCC1)C(c1ccc(F)cc1)N(Cc1cccs1)C(=O)CN1C(=O)c2ccccc2S1(=O)=O (stereo unspecified)	0	0	0	59	0	-75
Cc1ccc(C)c(NC(=O)C(Sc2nc3ccccc3c(=O)n2CC(C)C)c2ccccc2)c1 (stereo unspecified)	57	0	0	105	0	-93
COc1ccccc1NC(=O)c1oc2ccccc2c1NC(=O)c1cc(OC)c(OC)c(OC)c1	0	0	0	56	0	-58
Cc1ccccc1N1C(=O)C2C3C=CC(C2C1=O)N(C)C3=O (stereo unspecified)	0	0	0	0	0	0
Cc1ccc(C)c(S(=O)(=O)N2CCN(C(=O)Cn3[nH]c(=O)c4ccccc4c3=O)CC2)c1	0	0	0	0	0	0
Cc1ccc(S(=O)(=O)C2(C(=O)N3CCN(c4ccccc4F)CC3)CC2)cc1	0	0	0	0	0	0
CN1CCN(c2ccc(CNC(=O)c3ccc(-c4ccc(F)c(F)c4)c4ccoc34)cc2)CC1	62.8	0	-	0	0	0
Cc1ccc(/C=C/c2nc3ccccc3c(=O)[nH]2)cc1	0	0	0	0	0	-69
Cc1ccc2nc(C)cc(C(=O)N/N=C/c3ccncc3)c2c1	0	0	0	0	0	0
COc1ccc(CNC(=O)/C=C/c2ccccc2[N+](=O)[O-])cc1	0	0	0	0	0	0
CN1CCc2c(n(CC(O)CNCc3ccccc3)c3ccccc23)C1=O (stereo unspecified)	0	0	0	0	0	0
NC(=S)NC(=O)/C=C/c1ccccc1	0	0	0	0	0	0
Cn1c(=O)c2c(SCC(N)=O)nc(CC(C)(C)C)nc2n(C)c1=O	0	0	0	0	0	0
CC(=O)OCC(=O)[C@@]1(O)CC[C@H]2[C@@H]3CCC4=CC(=O)C=C[C@]4(C)[C@@]3(Cl)[C@@H](Cl)C[C@@]21C	0	0	0	64.6	0	0
COc1ccc2c(-c3ccc(OCCN4CCOCC4)cc3)c(-c3ccccc3OC)sc2c1	0	0	0	0	0	0
CC[C@]12c3[nH]c4ccc(Cl)cc4c3CCN1C(=O)[C@@H](CC(=O)NCC13CC4CC(CC(C4)C1)C3)C[C@@H]2C(=O)N1CCN(C(=O)C2CC2)CC1	55.5	0	0	0	0	0
CCN(CC(=O)Nc1ccc(NC(C)=O)cc1)C(=O)/C=C/c1c(C)nn(-c2ccc(F)cc2)c1C	0	0	0	0	0	0
